Results on 38 compounds are retold here after PubChem BioAssay AID435019 (Southern Research Specialized Biocontainment Screening …, 2010).

Among all 2,300 compounds or so, about 1,200 (52%) were called active. How the calls were made is not given here. The set was probably picked from earlier hits. Some of the results follow. Measured potencies and affinities stand elsewhere.

The nature of this assay: mammalian cell cytotoxicity, dose response, cytotoxicity control for M. tuberculosis inhibitor project (AID 435019).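 Further: lower values mean fewer viable cells so more cytotoxicity.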 The following applies: cytotoxicity counter-screen; series mostly up to 40 µM. (In general: A counterscreen serves to expose hits that act by an unwanted route or on another target.)
As to `COc1ccc(-c2cc(C3CCN(C(=O)OC(C)(C)C)CC3)[nH]n2)cc1`, the compound was classed as inactive.
Under `CCCCCc1ccc(-c2cn(Cc3cccc(OC)c3)nn2)cc1` stands “inactive”.
For the compound `COc1ccc(C(=O)OCCNC(=O)c2c(Cl)nc3ccccn23)cc1`, the outcome was inactive.
As to `CCOC(=O)c1sc2nc3n(c(=O)c2c1C)CCC(C)CC3` (stereo not drawn), the outcome was inactive.
Under `COc1ccccc1NC(=O)C(C)OC(=O)/C=C/c1ccc2ccccc2n1` (stereo not drawn) stands “inactive”; under `CC(OC(=O)c1cc(Cl)ccc1[N+](=O)[O-])C(=O)NC(C)c1ccc(F)cc1` (stereo not drawn), “inactive”.
Turning to `Cn1c(=O)c2cc(NCc3ccccc3)nnc2n(C)c1=O`, the call was inactive.
With `Cn1c(=O)n(Cc2ccccc2)c(=O)c2c1nc1n2CCCN1C1CCCCC1`, the compound was classed as inactive.
The same measure for `Cc1nn(-c2ccccn2)c2c1-c1nc(N3CCOCC3)ncc1CC2`: “inactive”.
The same measure for `CCOC(=O)CSc1ncc(OC)c(Sc2ccc(OC)cc2)n1`: “inactive”.
Under `Cc1ccc(-c2c[n+](CC(=O)N3c4ccccc4Sc4ccccc43)c3n2CCC3)cc1` stands “inactive”; under `C=CCN1CC[C@]23c4c5ccc(O)c4O[C@H]2/C(=N/NC(=O)c2ccccc2)CC[C@@]3(O)[C@H]1C5`, “inactive”.
As to `CCOC(=O)c1sc2ncnc(NCC(c3cccs3)N(C)C)c2c1C` (stereo not drawn), the call was inactive.
Under `Cc1cc(C(=O)N/N=C/c2ccc(-c3ccc([N+](=O)[O-])cc3Cl)o2)n[nH]1` stands “inactive”.
The same measure for `Cc1c(Cl)c([N+](=O)[O-])nn1Cc1ccc(C(=O)N/N=C\c2cccc(Br)c2)o1`: “inactive”.
Under `CCn1c(SCC(=O)Nc2ccc3c(c2)oc2ccccc23)nnc1-c1ccc(N)cc1` stands “inactive”; under `CCSCc1nnc(SCC(=O)Nc2cccc(SC)c2)n1C`, “inactive”.
Turning to `Clc1cc(Cl)cc(Nc2ncn[nH]2)c1`, the compound was called inactive.
Under `C/C(CC(=O)Nc1ccc(C)c(Cl)c1)=N\NC(=O)Cc1cnc(N)s1` stands “inactive”.
`COc1ccc(C(C)=O)cc1COC(=O)c1ccc2ccccc2n1`: the result was inactive.
Turning to `Cc1ccc(C)c(NNC(N)=S)c1`, the compound was called inactive.
Under `O=c1c2c(nc3nc(NCc4ccc(Cl)cc4)[nH]n13)CCC2` stands “inactive”; under `COc1ccc(CCNc2cc(-c3ccccc3)nc3ncnn23)cc1`, “inactive”.
Under `COC(=O)CCCCC1SCC(NC(=O)c2ccccc2)C1=O` (stereo not drawn) stands “inactive”; under `N#Cc1ccc(CN2CCN(CC(=O)NCCc3ccc(Cl)cc3Cl)CC2)cc1`, “inactive”; under `COc1ccc(SN=C2C(C)=CC(=O)C=C2C)cc1`, “inactive”.
Take `COC(=O)C1C(O)C(C)C(O)C(C)/C=C\C=C(/C)C(=O)Nc2c(C)c(OC(C)=O)c3c(c2O)C(=O)C(C)=C2OCOC(=C23)/C(C)=C/C(C)(O)C(O)C(C)C1O` (stereo not drawn): the outcome was inactive.
For `C/C(=N/Nc1ccnc2cc(Cl)ccc12)c1ccc(O)cc1`, the result was inactive.
The same measure for `CCc1ccc(/C(C)=N/Nc2cc(Cl)nc(C)n2)cc1`: “inactive”; for `Cc1ccc2c(c1)nnn2C1CCN(CC(=O)N2CCN(c3ccc(F)cc3)CC2)CC1`: “inactive”; for `C/C(O)=C\c1nc2ccccc2oc1=O`: “inactive”.
Consider `c1ccc(CCN2CN=C(Nc3nc4ccccc4o3)NC2)cc1`, for which the outcome was inactive.
Under `CN1CCC(=NNC(=O)C(=O)Nc2ccccc2F)CC1` stands “inactive”; under `O=C(CCN1C(=O)/C(=C/c2ccccc2)SC1=S)Nc1ccccn1`, “inactive”; under `O=C(COC(=O)C1=COCCO1)Nc1cccc(Oc2ccccc2)c1`, “inactive”.
Take `CCOc1ccc2nc(/N=C/c3nc(-c4ccccc4)oc3O)sc2c1`: the outcome was inactive.
The same measure for `Cc1ccc(-c2nnc(C)c(N3CCCC3)n2)cc1`: “inactive”.
The same measure for `O=C(c1cc2ccccc2o1)N1CCN(S(=O)(=O)c2ccc(Cl)s2)CC1`: “inactive”.
